# From PubChem BioAssay (EPA / NIEHS)
# Results filed as inconclusive are left out. The source made the active and inactive calls. How the source made its calls, unless noted: active means hit-call score of the fitted dose curve at least 0.9, where 1 is the maximum; inactive means score below 0.9.
# Tests used:
# [1] = IUF_NPC1_cytotoxicity_72hr: Cytotoxicity Assessment at 72 hours in the Leibniz Research Institute for Environmental Medicine (IUF) Neural Progenitor Cell Proliferation Assay (NPC1) (AID 2284332; active means hit-call score of the fitted dose curve at least 0.9, where 1 is the maximum;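 further: rising LDH signal means more cytotoxicity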)
# How it was run: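 Readout is fluorescence from LDH-dependent resazurin conversion, sampled from culture medium after compound contact lasting 72 h. Each well holds one 0.25-0.35 mm human progenitor sphere kept at 37C, 5% CO2 with EGF and FGF.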
# [2] = CCTE_Deisenroth_5AR_NBTE_donor: CCTE's 5alpha-reductase NanoBRET Target Engagement Assay […], Deisenroth Lab (AID 2284319); settings: actives raise or lower the signal
# Procedure: CCTE_Deisenroth_5AR NBTE (5alpha-reductase NanoBRET Target Engagement Assay) is a cell-based, single-readout assay that uses HEK293T, a human kidney cell line, with measurements taken at 5 hours after chemical dosing in a 384 well plate. This assay includes a primary and secondary screen as well as an autofluorscence screen.CCTE_Deisenroth_5AR NBTE_donor is one of four assay components measured from the CCTE_Deisenroth_5AR NBTE assay. It is designed to make measurements of donor luminescence, as detected by bioluminescence intensity emission signals using spectrometry technology.Data from the assay component CCTE_Deisenroth_5AR NBTE_donor was analyzed into 1 assay endpoint. This assay endpoint, CCTE_Deisenroth_5AR NBTE_donor, was analyzed with bidirectional fitting relative to DMSO as the negative control and baseline of activity. Using a type of inducible reporter, gain or loss-of-signal activity can be used to understand changes in the donor luminescence as related to 5alpha-reductase catalytic function. Furthermore, this assay endpoint can be referred to as a secondary readout, because this assay has produced multiple assay endpoints where this one serves an artifact detection function.
# For transient expression of the SRD5A2-NanoLuc fusion protein, HEK293T cells are reverse transfected with pNLF1-C-SRD5A2 expression vector and incubated for 20 hours to facilitate fusion protein expression. For assay setup, 384-well non-binding surface (NBS) microplates are pre-dispensed with test chemical across an 8-point concentration series (10 nM - 29.9 uM) with two technical replicates per run. Cell suspensions are dispensed into the microplates and incubated with test chemical for a duration of three hours. Following pre-incubation with test chemical, the testosterone tracer is dispensed into each well and incubated an additional two hours. The total incubation period with test chemical is five hours, with testosterone tracer added the final two hours to reach target engagement equilibrium. For the NanoBRET endpoint measurements, a solution of Nano-Glo substrate and extracellular NanoLuc inhibitor solution is added to each test well and immediately scanned on a plate reader configured with multichromatic emission settings for donor luminescence ([…]) and acceptor fluorescence ([…]). DMSO solvent controls are included as baseline control. Plate-matched samples are run with mock tracer conditions or testosterone tracer to discriminate any potential non-specific substrate interference.
# [3] = CCTE_Deisenroth_5AR_NBTE_acceptor: CCTE's 5alpha-reductase NanoBRET Target Engagement Assay - Autofluorescence Screen, Deisenroth Lab (AID 2284321); settings: actives raise or lower the signal;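 further: compound fluorescence in the acceptor channel under 460 nm excitation flags autofluorescence artifacts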
# How it was run: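 Using three independent plate-reader runs, nominal 100 uM chemicals were checked for intrinsic fluorescence (ex 460 nm). DMSO defined the baseline for bidirectional fitting.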
# SRD5A2 (gene 6716) = assay: CCTE_Deisenroth_5AR_NBTE_ratio: CCTE's 5alpha-reductase NanoBRET Target Engagement Assay - Ratio, Deisenroth Lab (AID 2284322); settings: actives raise or lower the signal
# How it was run: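 SRD5A2-NanoLuc HEK293T; cmpd 10 nM-29.9 uM, 3 h preinc + testosterone tracer 2 h; NanoBRET ratio 650/460; bidirectional fit vs DMSO.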
# [4] = CCTE_Mundy_HCI_iCellGluta_NOG_NeuriteLength: CCTE's Neurite Outgrowth Assay in iCellGluta cells for Neurite Length, Mundy Lab (AID 2284318; active means hit-call score of the fitted dose curve at least 0.9, where 1 is the maximum)
# How it was run: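 Automated high-content imaging of betaIII-tubulin (Alexa Fluor-488) and Hoechst-stained cells gave neurite length, normalized to the DMSO baseline.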
# TTR (gene 7276) = assay: CCTE_GLTED_hTTR_0.5uM: CCTE's human Transthyretin (hTTR) Inhibition Assay, with 0.5uM TTR, Great Lakes Toxicology and Ecology Division (GLTED) Lab (AID 2284320)
# How it was run: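 Probe (ANSA) displacement from 0.5 uM human transthyretin was followed by fluorescence (ex 380, em 475) after a 2 h incubation with chemical. Activity was scored as signal loss and fitted positively relative to DMSO.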
# [5] = TAMU_PeakParms_SingleDonor1434_Asystole: Texas A&M University (TAMU) 1.5-hr Human Induced Pluripotent Stem Cell (iPSC)-derived Cardiomyocytes Calcium (Ca+2) Flux Assay for Cardiotoxicity: Asystole (quiescence of beating) (AID 2284328; active means hit-call score of the fitted dose curve at least 0.9, where 1 is the maximum)
# How it was run: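 Average Ca2+-flux peak frequency (beats/s) was recorded in single-donor iPSC-derived cardiomyocytes after 90 min exposure (0.2–100 uM final, 0.5% DMSO). Asystole POD set as EC95 against DMSO, no preprocessing.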
# [6] = system: Brachyury (BRA) Protein Expression, Deisenroth Lab, TBXT (gene 6862); assay: CCTE_Deisenroth_DEVTOX-GLR_legacy_Bra: (Legacy) CCTE's DevTox GLR-Endo Assay Evaluation of Brachyury (BRA) Protein Expression, Deisenroth Lab (AID 2284329)
# How it was run: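 Percent Bra-positive cells, scored by high-content imaging against a threshold of 5x BMAD over the undifferentiated control median, with the 0.2% DMSO median subtracted. RUES2-GLR cultures were dosed twice at 24 h intervals across a 48 h differentiation, at 1 nM–200 uM in ten steps, with n=4 replicates.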
# [7] = CCTE_Deisenroth_DEVTOX-GLR_legacy_CellCount: (Legacy) Viability Assessment in CCTE's DevTox GLR-Endo Assay, Deisenroth Lab (AID 2284331); settings: actives raise or lower the signal
# Procedure: CCTE_Deisenroth_DEVTOX-GLR_legacy assay is a cell-based, multiplex-readout assay that uses RUES2-GLR, a human pluripotent cell line, with measurements taken at 48 hours after chemical dosing in a 384-well microplateCCTE_Deisenroth_DEVTOX-GLR_legacy_CellCount is one of 4 assay components calculated from the CCTE_Deisenroth_DEVTOX-GLR_legacy assay that measures an increase in cell count. It is designed to make measurements of nuclei count, a form of cell viability, as detected with optical fluorescence microscopy by Perkin Elmer Harmony nuclei detection algorithm. The assay endpoints were analyzed with bidirectional fitting relative to 0.2% DMSO control in the DEVTOX-GLR assay.Data from the assay component CCTE_Deisenroth_DEVTOX-GLR_legacy_CellCount was analyzed into 1 assay endpoint. This assay endpoint, CCTE_Deisenroth_DEVTOX-GLR_legacy_CellCount, was analyzed with bidirectional fitting relative to DMSO as the negative control and baseline activity. Using nuclei counting, gain or loss-of-signal activity can be used to understand changes in cell viability. Furthermore, this assay endpoint can be referred to as a primary readout, because this assay has produced multiple assay endpoints where this one serves as a measure of cytotoxicity. […]
# [8] = VALA_TUBHUV_Antagonist_TubuleLength: VALA Sciences human Umbilical Vein Endothelial Tubule Formation (TUBHUV) Antagonism Assay (AID 2284325; active means hit-call score of the fitted dose curve at least 0.9, where 1 is the maximum)
# How it was run: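 Tubule length was imaged via CD31 immunofluorescence after a further 3-day compound exposure in 10 ng/ml VEGF, following 3-day pre-culture of HUVEC with HDF at 1:3. Vehicle 0.1% DMSO; suramin (100 uM) inhibition control.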
smiles,measurement,setting,value
O=S1(=O)OCC2C(CO1)C1(Cl)C(Cl)=C(Cl)C2(Cl)C1(Cl)Cl (configuration not stated),outcome,[1],inactive
O=P(OCC(Br)CBr)(OCC(Br)CBr)OCC(Br)CBr (configuration not stated),outcome,[2],inactive
same,outcome,[3],inactive
same,AC50,SRD5A2 (gene 6716),26.8 µM (active)
O=C(O)C(F)(F)OC(F)(F)C(F)(F)OC(F)(F)C(=O)O,outcome,[4],inactive
same,AC50,TTR (gene 7276),0.746 µM (active)
CCCCOCCOP(=O)(OCCOCCCC)OCCOCCCC,outcome,[1],inactive
CCOc1ccc(C(C)(C)COCc2cccc(Oc3ccccc3)c2)cc1,outcome,[4],inactive
same,outcome,[1],inactive
CCC1(c2ccccc2)C(=O)N=C(O)NC1=O (configuration not stated),outcome,[5],inactive
O=C(O)C1C(C(=O)O)C2(Cl)C(Cl)=C(Cl)C1(Cl)C2(Cl)Cl (configuration not stated),outcome,[2],inactive
same,outcome,[3],inactive
same,outcome,SRD5A2 (gene 6716),inactive
O=S(=O)(F)C(F)(F)C(F)(F)C(F)(F)C(F)(F)C(F)(F)C(F)(F)C(F)(F)C(F)(F)F,AC50,TTR (gene 7276),55 µM (active)
OCC(F)(F)OC(F)(F)C(F)(F)OC(F)(F)C(F)(F)OC(F)(F)F,AC50,TTR (gene 7276),51.7 µM (active)
CO/N=C(/C(=O)OC)c1ccccc1COc1ccccc1C,AC50,[4],19.7 µM (active)
same,outcome,[1],inactive
CCCN(CCC)c1c([N+](=O)[O-])cc(C(C)C)cc1[N+](=O)[O-],outcome,[2],inactive
same,outcome,[3],inactive
same,outcome,SRD5A2 (gene 6716),inactive
O=C(O)C=CC(F)(C(F)(F)F)C(F)(F)F,outcome,[4],inactive
same,AC50,TTR (gene 7276),9.44 µM (active)
C=CC(=O)OCC(F)(F)C(F)F,AC50,TTR (gene 7276),56.8 µM (active)
O=P(Oc1ccccc1)(Oc1ccccc1)Oc1ccccc1,outcome,[5],inactive
same,outcome,[1],inactive
O=P1(N(CCCl)CCCl)NCCCO1 (configuration not stated),outcome,[6],inactive
same,outcome,[7],inactive
Cc1ccc(N)cc1N,outcome,[8],inactive
CC1(C)CN=C(NN=C(/C=C/c2ccc(C(F)(F)F)cc2)/C=C/c2ccc(C(F)(F)F)cc2)NC1,AC50,[2],50 µM (active)
same,AC50,[3],50 µM (active)
same,AC50,SRD5A2 (gene 6716),50 µM (active)
ClC1=C(Cl)C2(Cl)C3C(Cl)C(Cl)CC3C1(Cl)C2(Cl)Cl (configuration not stated),outcome,[2],inactive
same,outcome,[3],inactive
same,outcome,SRD5A2 (gene 6716),inactive
O=C(O)C(F)(F)OC(F)(F)C(F)(F)OC(F)(F)F,outcome,[4],inactive
same,AC50,TTR (gene 7276),3.59 µM (active)
CCOP(=S)(OCC)SCSCC,outcome,[4],inactive
same,outcome,[2],inactive
same,outcome,[3],inactive
same,outcome,SRD5A2 (gene 6716),inactive
same,outcome,[1],inactive
CC(C)(C)c1ccccc1OP(=O)(Oc1ccccc1)Oc1ccccc1,outcome,[5],inactive
same,outcome,[1],inactive
COC(=O)C(F)(F)C(F)(F)OC(F)(C(F)(F)F)C(F)(F)OC(F)=C(F)F (configuration not stated),AC50,TTR (gene 7276),0.977 µM (active)
O=C(O)C(F)(OC(F)(F)C(F)(F)C(F)(F)F)C(F)(F)F (configuration not stated),outcome,[4],inactive
same,outcome,[1],inactive
OCC(F)(F)OC(F)(F)C(F)(F)OC(F)(F)C(F)(F)OC(F)(F)CO,AC50,TTR (gene 7276),9.52 µM (active)
c1ccc2c(c1)Nc1ccccc1S2,outcome,[2],inactive
same,outcome,[3],inactive
same,AC50,SRD5A2 (gene 6716),23.7 µM (active)
CCCCC(CC)COP(=O)(Oc1ccccc1)Oc1ccccc1 (configuration not stated),outcome,[5],inactive
OCC(F)(F)OC(F)(F)C(F)(F)OC(F)(F)CO,AC50,TTR (gene 7276),40.1 µM (active)
